# Screening data deposited in PubChem BioAssay by National Center for Advancing Translational Sciences (NCATS).
# HP1b chromo inh = inhibitors of HP1-beta chromodomain binding to methylated histone tails | P83916 | AlphaScreen HP1-beta / biotin-H3K9me3 peptide binding | Potency, µM (series often up to 114 µM), for inactives: at the top dose activity change, negative = inhibition, usual class: inhibitors | hit rate 0.56% among 390,000 | AID 540317; further: nearly all actives have a fitted effect of over 70% in size
#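 Compound inhibition of the preformed complex between 50 nM HP1-beta and 50 nM biotinylated H3K9me3 peptide was read by AlphaScreen. Buffer was PBS pH 7.4 with 0.01% Tween-20. Incubations ran 30 min at room temperature, with 10 ug/mL donor/acceptor beads.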
# BAZ2B block = inhibitors of human BAZ2B bromodomain; AlphaScreen BAZ2B-H3K14Ac peptide displacement; Potency, µM (highest dose often 114 µM), for the others: top-dose activity change, negative = inhibition, most hits filed as inhibitors; hit rate 4.4% among 360,000; Q9UIF8; further: on the % scale 0 is the no-effect control and ±100 the full control effect; nearly all actives have a fitted effect of over 60% in size
#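 Multi-concentration screen (max 110 uM) measuring displacement of acetylated histone H3 peptide from BAZ2B by AlphaScreen, using 50 nM protein, 50 nM peptide and 10 ug/mL streptavidin donor plus Ni-chelate acceptor beads.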
# GLS inhibitor = blocks human kidney-isoform glutaminase activity; Potency, µM (highest dose often 45.5 µM), inactives show top-dose activity change, negative = inhibition, most hits filed as inhibitors; AID 624170; hit rate 0.21% among 410,000; GLS enzymatic activity, qHTS titration; further: on the % scale 0 is the no-effect control and ±100 the full control effect
#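 hKGA in 45 mM KH2PO4 (pH 8.2), 0.02% Tween-20 with compound, then 1mM L-Glutamine (stock as added) plus glutamate oxidase/HRP/Amplex red coupling mix. Fluorescence read initially and after 30 min at RT; signal change reflects glutamate formation.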
# L3MBTL1 inh = blocks human L3MBTL1; Q9Y468; AlphaScreen L3MBTL1–H3K9me1 peptide binding; Potency, µM (series often up to 57.1 µM), without a hit: at the highest dose activity, negative = inhibition, hits mostly inhibitors; hit rate 0.66% among 230,000; further: on the % scale 0 is the no-effect control and ±100 the full control effect; nearly all actives have a fitted effect of over 60% in size
#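 Displacement of a biotinylated histone H3(1-15) peptide monomethylated at Lys9 (75 nM) from L3MBTL1 (50 nM) was measured by AlphaScreen after a 30 min room-temperature compound incubation; cefsulodin titration served as intraplate control.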
# JMJD2A Tudor = blocks the human JMJD2A Tudor domain; Potency, µM (top dose mostly 114 µM), for the others: at the top dose activity change, negative = inhibition, most hits filed as inhibitors; hit rate 4.4% among 390,000; AID 504339; AlphaScreen JMJD2A-Tudor / H3K4me3 peptide binding; O75164; further: on the % scale 0 is the no-effect control and ±100 the full control effect; nearly all actives have a fitted effect of over 50% in size
# G9a block = blocks human histone lysine methyltransferase G9a; G9a H3K9 monomethylation, AlphaScreen, 2 h; Potency, µM (top dose mostly 102 µM), without a hit: at the highest dose activity, negative = inhibition, usual class: inhibitors; hit rate 8.8% among 350,000; AID 504332; further: on the % scale 0 is the no-effect control and ±100 the full control effect; nearly all actives have a fitted effect of over 75% in size
#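 Chemiluminescent proximity detection of H3K9 monomethylation, read after 10 min bead incubation in the dark. Reaction: 20 nM G9a, 500 nM biotin-H3K9 peptide, 20 uM SAM cofactor, 2 h, room temperature, following 15 min enzyme-compound preincubation.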
# * marks the source's active call; other numbers are inactive results; ? = inconclusive; . = no result shown; [ ] = another dose, or the depositor's remark. In the library only some 10% were active in any assay of this set; here they are far more common. The call rests on the fitted dose curve; in most records, active means well fitted curve in the direction sought with a large enough effect; inconclusive means small, poorly fitted or top-dose-only effect, or another doubt; inactive means no such curve, though single readings can be large; an effect the other way counts as inactive or inconclusive. Potency means the concentration at half of the fitted maximal effect.
SMILES,HP1b chromo inh,BAZ2B block,GLS inhibitor,L3MBTL1 inh,JMJD2A Tudor,G9a block
Cc1ccc(N2CC(C)Cn3c2nc2c3c(=O)n(CC(=O)O)c(=O)n2C)cc1 (configuration not stated),20%,-36%,1%,.,-12%,0%[59 µM]
CNC(=O)CSc1nnc(-c2ccccc2)n1C,52%,5%,-13%,6%,-3%,-4%
O=C(O)c1ccccc1NS(=O)(=O)c1ccc(N/N=C/c2cccc(O)c2O)c([N+](=O)[O-])c1,?,.,7%,.,20µM*,.
COc1cc(/C=C(\C#N)C(=O)Nc2ccc(C)cc2)ccc1OCc1cc(=O)n2nc(C)sc2n1,28%,-1%,-4%,.,-14%,5%[59 µM]
Cc1ccc(OCC(=O)Nc2ccc3oc(=O)ccc3c2)cc1,30%,10%,2%,.,-14%,-2%
CCCCCC(=O)Nc1sc(C)c(C)c1C#N,?,-29%,-4%,9%,-9%,3.2µM*
CCCCN(C)c1nnc(NC(=O)Nc2cccc(C(C)=O)c2)s1,31%,-35%,5%,.,-20%,5%[59 µM]
Oc1ccc(N2CCN(C(c3ccc(Cl)cc3)c3nnnn3Cc3ccc(F)cc3)CC2)cc1 (configuration not stated),?,.,.,.,40µM*,.
COc1ccc(/C=C(\NC(=O)c2ccco2)C(=O)NC(Cc2ccccc2)C(=O)O)cc1 (configuration not stated),11%,1%,0%,.,-14%,-37%
Cc1ccc(NC(=O)C(=O)C2C(=O)Nc3ccccc32)cc1 (configuration not stated),38%,3%,-1%,-3%,-13%,?
c1ccc2oc(-c3csc(N4CCOCC4)n3)cc2c1,-5%,-31%,-18%,.,-16%,40µM*
CC(CNC(=O)C1CCN(C(=O)N2CCOc3ccc(Cl)cc32)CC1)c1ccccc1 (configuration not stated),9%,?,1%,.,?,?
COc1ccc(N2CCN(CC(=O)N3c4ccccc4CC3C)CC2)cc1 (configuration not stated),25µM*,35µM*,29%,.,2.8µM*,8.9µM*
Cc1ccc(C)c(N(C)C(=O)C2CCN(S(=O)(=O)c3cccc4nsnc34)CC2)c1,30%,.,-1%,.,-19%,-1%[59 µM]
O=[N+]([O-])c1ccc(CN2CCCCCC2)s1,3.2µM*,40µM*,9%,?,20µM*,10µM*
CCOC(=O)c1cc(-c2ccccc2)n(CCC(=O)NCCc2ccccc2)c1C,?,?,-11%,.,?,-46%[59 µM]
Clc1ccc2c(N/N=C/c3ccccc3Br)ccnc2c1,4%,-5%,-1%,2%,?,27%[59 µM]
O=C(NN1C(=O)CSC1=S)c1cccnc1,12%,?,8%,.,?,50µM*
O=C(Cn1nnc(-c2ccccc2)n1)N/N=C/c1cccc([N+](=O)[O-])c1O,29%,45µM*,0%,1%,?,4%
O=C(CCCN1C(=O)/C(=C\c2ccccc2)SC1=S)Nc1ccc(O)cc1,-6%,?,?,-30%,?,-25%
Cc1ccc(NC(=O)CSc2ncc3c(n2)-c2ccccc2N(C)S3(=O)=O)c(Cl)c1,23%,-4%,8%,.,-9%,-2%[59 µM]
Cc1cccc(N(C)C(=O)CN(C)S(=O)(=O)c2ccc3[nH]c4c(c3c2)CCCC4)c1,?,?,8%,.,?,11µM*
CC1CCN(C(=O)CSc2nnc3c(n2)[nH]c2ccccc23)CC1,-1%,-16%,-3%,.,?,18%
COC(=O)CCCSc1nccn1-c1ccccc1,27%,?,-2%,-4%,-18%,45µM*
Cc1ccnc(SCC(=O)c2ccc(Br)cc2)c1C#N,37%,16%,3%,26%,?,50µM*
SMILES,HP1b chromo inh,BAZ2B block,GLS inhibitor,L3MBTL1 inh,JMJD2A Tudor,G9a block
N#CC1=C(N)N2C(=C(C#N)C1c1ccc(Br)cc1)Nc1ccccc12 (configuration not stated),1%,4%,9%,14%,-29%,10µM*
COc1ccc(/C=C2\CC/C(=C\c3ccc(OC)c(OC)c3)C2=O)cc1OC,-22%,20µM*,5%,-11%,?,?
COc1ccc(NC(=O)Cc2coc3cc(C)c(C(C)C)cc23)cc1S(=O)(=O)N1CCOCC1,8%,?,8%,-6%,-30%,10µM*
CCc1ccc(CNC(=O)CN2C(=O)CSc3c2c(C)nn3-c2ccccc2)cc1,8%,-19%,-7%,.,-10%,12%[59 µM]
Cc1ccc(C(=O)NCCc2ccc(Cl)cc2)cc1-n1c(C)nc2cccnc21,53%,-4%,5%,.,7%,8%[59 µM]
COc1ccccc1NS(=O)(=O)c1ccc(O)c(C(=O)OCc2cccc([N+](=O)[O-])c2)c1,8%,.,2%,-11%,-24%,-7%
O=C(Nc1ccc(-n2cnnn2)cc1)c1cn2ccccc2n1,31%,-7%,-1%,-1%,-8%,-20%
O=C1CN(C(=O)CNCc2ccccc2)c2ccccc2N1,?,50µM*,13%,1%,3.5µM*,35µM*
O=C(Nc1ccc(-c2ccccc2)cc1)c1ccccc1,31%,13%,-5%,-3%[2.29 µM],11%,-12%[0.501 µM]
Cn1cnc(C(=O)N2CCc3ccccc3C2)c1C(=O)N1CCc2ccccc2C1,?,.,5%,4%,16µM*,.
CCc1ccccc1NC(=O)CSc1nc2c(oc3ccccc32)c(=O)n1-c1ccccc1,17%,2%,8%,.,-14%,8%[59 µM]
Cc1ccc(NC(=O)CCNCc2ccco2)cc1S(=O)(=O)N(C)C,?,50µM*,1%,-6%,1.8µM*,8.9µM*
Cc1ccc(C(C[N+](=O)[O-])c2c(C)[nH]n(-c3ccccc3)c2=O)cc1 (configuration not stated),12%,?,11%,-22%,-24%,?
NC(=O)CC(NC(=S)NCc1ccccc1)C(=O)O (configuration not stated),3%,-5%,2%,.,-20%,71µM*
N#Cc1ccsc1NC(=O)CN1CCN(c2ccc(O)cc2)CC1,?,-35%,?,-12%,?,18µM*
O=C1CC(=O)Nc2cc(S(=O)(=O)N3CCN(c4ccc([N+](=O)[O-])cc4)CC3)ccc2N1,44%,50µM*,-4%,.,29%,13µM*
O=C(c1cccc(F)c1)N1CCC(N2CCCCCC2)CC1,?,56µM*,0%,.,2.2µM*,22µM*
CN(Cc1ccccc1)C(=S)NC(=O)c1ccccc1,19%,-25%,0%,-6%,-24%,50µM*
O=C(NCc1ccccc1)C1Nc2ccc(OC(F)(F)F)cc2C2C=CCC12 (configuration not stated),16%,.,-4%,.,-31%,.
O=C(CI)Nc1cccc2cccnc12,-20%,.,.,.,20µM*,.
CCn1c(SCCC(=O)O)nnc1-c1cccnc1,21%,-6%,-5%,2%,-17%,45µM*
COc1ccc(-c2csc(CCN3N=C(C)CC3=O)n2)cc1,2%,40µM*,?,.,?,32µM*
CCN1CCN(c2cc3c(cc2F)c(=O)c(S(=O)(=O)c2ccc(OC)cc2)cn3CC)CC1,16%,-2%,-1%,.,-24%,-31%[59 µM]
